The panel holds about 83,000 compounds, 20% with a hit somewhere; the sample as a whole holds those more often.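 48-hour exposure, single concentration, 96-well plates; percent growth endpoint where 0 means no net growth. Active: below 10.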 Active and inactive are the calls of the source.
How the values were obtained:
Test in all cases: NCI-60 one-dose screen, 48 h (100 = growth as untreated, 0 = no growth, -100 = all killed)
HCT-15 colon = conditions: 10 µM unless noted
HT29 colon = conditions: 10 µM unless noted
SNB-19 CNS = conditions: 10 µM unless noted
U251 CNS = conditions: 10 µM unless noted
PC-3 prostate = conditions: 10 µM unless noted
SK-MEL-5 melanoma = conditions: 10 µM unless noted
UACC-62 melanoma = conditions: 10 µM unless noted
LOX IMVI melanoma = conditions: 10 µM unless noted
SK-MEL-28 melanoma = conditions: 10 µM unless noted
SK-MEL-2 melanoma = conditions: 10 µM unless noted
EKVX NSCLC = conditions: 10 µM unless noted
SN12C renal = conditions: 10 µM unless noted
UO-31 renal = conditions: 10 µM unless noted
TK-10 renal = conditions: 10 µM unless noted
ACHN renal = conditions: 10 µM unless noted
A498 renal = conditions: 10 µM unless noted
CCRF-CEM leukemia = conditions: 10 µM unless noted
MOLT-4 leukemia = conditions: 10 µM unless noted
SNB-75 CNS = conditions: 10 µM unless noted
CAKI-1 renal = conditions: 10 µM

Measured: growth

CC1(C)N=C(N)N=C(N)N1c1ccc(OCC(=O)Nc2ccccc2)c(Cl)c1
inactive: HCT-15 colon 96.7% | HT29 colon 17.6% | SNB-19 CNS 49.4% | U251 CNS 41% | PC-3 prostate 14.8% | SK-MEL-5 melanoma 26.6% | UACC-62 melanoma 18.2% | LOX IMVI melanoma 22.4% | SK-MEL-28 melanoma 76.3% | SK-MEL-2 melanoma 47.5% | EKVX NSCLC 48.9% | SN12C renal 30.5% | UO-31 renal 104% | TK-10 renal 57.6% | ACHN renal 103% | A498 renal 94.8% | CCRF-CEM leukemia 28.8% | MOLT-4 leukemia 32%

CC(C)[C@@H]1NC(=O)[C@]2(C)CSC(=N2)c2ccnc(c2)CNC(=O)C[C@@H](/C=C/CCS)OC1=O
inactive: HCT-15 colon 52% | SNB-19 CNS 23.6% | PC-3 prostate 17.7% | SK-MEL-28 melanoma 16.6% | EKVX NSCLC 31.4% | SN12C renal 27.8% | UO-31 renal 12% | CCRF-CEM leukemia 16%
active: HT29 colon 2.76% | U251 CNS -66.6% | SK-MEL-5 melanoma -88.2% | LOX IMVI melanoma -94.9% | SK-MEL-2 melanoma -28.2% | ACHN renal 6.6% | A498 renal -77% | MOLT-4 leukemia 8.13%

CCCCCCCCN(CCCCCCCC)CC(O)c1cc(-c2ccccc2)nc2ccc(OC)cc12 (stereo unspecified)
inactive: HT29 colon 80.1% | SNB-75 CNS 96.4% | SNB-19 CNS 63.2% | U251 CNS 15.7% | PC-3 prostate 32.3% | SK-MEL-5 melanoma 46.5% | UACC-62 melanoma 52.5% | LOX IMVI melanoma 21% | SK-MEL-28 melanoma 100% | SK-MEL-2 melanoma 78.1% | EKVX NSCLC 94.6% | SN12C renal 39.9% | UO-31 renal 42.4% | TK-10 renal 91.7% | A498 renal 83.4%
active: CCRF-CEM leukemia 4.59% | MOLT-4 leukemia 9.81%

O=C1c2ccccc2C(=O)c2c(NCCN=Cc3c(O)ccc4ccccc34)cccc21
inactive: HT29 colon 88% | SNB-75 CNS 84% | SNB-19 CNS 84.9% | U251 CNS 83% | PC-3 prostate 84.5% | SK-MEL-5 melanoma 86.7% | UACC-62 melanoma 85.8% | LOX IMVI melanoma 66.7% | SK-MEL-28 melanoma 117% | SK-MEL-2 melanoma 107% | EKVX NSCLC 73.3% | SN12C renal 85.2% | UO-31 renal 49.9% | TK-10 renal 94.2% | A498 renal 80.7% | MOLT-4 leukemia 76.9%
active: CCRF-CEM leukemia -46.1%

[2H]c1nc(Nc2ncc(F)c(-c3cc(F)c4nc(C)n(C(C)C)c4c3)n2)c([2H])c([2H])c1CN1CCN(CC)CC1
inactive: HT29 colon 31.5% | SNB-75 CNS 26.5% | SNB-19 CNS 61.8% | U251 CNS 46.1% | PC-3 prostate 47.8% | SK-MEL-5 melanoma 27.5% | UACC-62 melanoma 62.5% | LOX IMVI melanoma 37% | SK-MEL-28 melanoma 60.5% | SK-MEL-2 melanoma 70.5% | EKVX NSCLC 55% | SN12C renal 47.8% | UO-31 renal 23.1% | TK-10 renal 35.1% | A498 renal 44.2% | CCRF-CEM leukemia 27.2% | MOLT-4 leukemia 15.4%

C[C@H]1C=C(C[C@@H](O)CCCCCCCCCC[C@@H](O)[C@H]2CCC(=O)O2)C(=O)O1
inactive: HT29 colon 109% | SNB-75 CNS 115% | SNB-19 CNS 96.7% | U251 CNS 99.5% | PC-3 prostate 89.4% | SK-MEL-5 melanoma 95.9% | UACC-62 melanoma 92.2% | LOX IMVI melanoma 90.5% | SK-MEL-28 melanoma 124% | SK-MEL-2 melanoma 80.2% | EKVX NSCLC 91% | SN12C renal 117% | UO-31 renal 82% | TK-10 renal 100% | ACHN renal 96.8% | A498 renal 163% | CCRF-CEM leukemia 78.5% | MOLT-4 leukemia 112%

COc1cc(C(=O)NNC(=O)c2ccccc2O)cc(OC)c1OC
inactive: HT29 colon 80.6% | SNB-75 CNS 79.2% | SNB-19 CNS 93.3% | U251 CNS 91.6% | PC-3 prostate 70.9% | SK-MEL-5 melanoma 86.9% | UACC-62 melanoma 81.3% | LOX IMVI melanoma 102% | SK-MEL-28 melanoma 109% | SK-MEL-2 melanoma 80.2% | EKVX NSCLC 103% | SN12C renal 98.4% | UO-31 renal 74.3% | TK-10 renal 85.6% | A498 renal 75.8% | CCRF-CEM leukemia 89.4% | MOLT-4 leukemia 74.6%

COc1cc(-c2nc3sc(C)cn3c2/C=C2\C(=O)Nc3ccccc32)c(Br)c(OC)c1OC
active: HT29 colon 9.62%
inactive: SNB-75 CNS 18.2% | SNB-19 CNS 40.4% | U251 CNS 52.1% | PC-3 prostate 26.5% | SK-MEL-5 melanoma 10.4% | UACC-62 melanoma 52.8% | LOX IMVI melanoma 41.3% | SK-MEL-28 melanoma 69.5% | SK-MEL-2 melanoma 74.3% | EKVX NSCLC 31.5% | SN12C renal 90.9% | UO-31 renal 24.8% | TK-10 renal 56.5% | ACHN renal 57% | A498 renal 22.6% | CCRF-CEM leukemia 34.7% | MOLT-4 leukemia 39.9%

CCCOC(=O)c1ccc([N+](=O)[O-])o1
inactive: HT29 colon 92.2% | SNB-75 CNS 83.7% | SNB-19 CNS 111% | U251 CNS 101% | PC-3 prostate 91.6% | SK-MEL-5 melanoma 116% | UACC-62 melanoma 104% | LOX IMVI melanoma 101% | SK-MEL-28 melanoma 106% | SK-MEL-2 melanoma 102% | EKVX NSCLC 112% | SN12C renal 103% | UO-31 renal 96.2% | TK-10 renal 104% | ACHN renal 105% | CCRF-CEM leukemia 97.4%

CCOc1ccc(NC(=O)Nc2cc(C(C)C)ccc2C)cc1
inactive: HT29 colon 85% | SNB-19 CNS 79.5% | U251 CNS 28.9% | PC-3 prostate 69.3% | SK-MEL-5 melanoma 124% | UACC-62 melanoma 80% | LOX IMVI melanoma 71.2% | SK-MEL-28 melanoma 68% | SK-MEL-2 melanoma 68.6% | EKVX NSCLC 96.1% | SN12C renal 57.3% | UO-31 renal 15.2% | TK-10 renal 55% | ACHN renal 20.6% | A498 renal 87.2% | CCRF-CEM leukemia 44.4% | MOLT-4 leukemia 72.2%

CCCCCCCCCCCCCCCCCCNCc1ccc(Cl)cc1
inactive: SK-MEL-5 melanoma 11.8% | SK-MEL-28 melanoma 27.2%
active: HT29 colon -94.7% | SNB-75 CNS -60.9% | SNB-19 CNS -67.6% | U251 CNS -84.8% | PC-3 prostate -89.3% | UACC-62 melanoma -46.7% | LOX IMVI melanoma -74.6% | SK-MEL-2 melanoma -73.3% | EKVX NSCLC -30.2% | SN12C renal -60.8% | UO-31 renal -78.6% | TK-10 renal -65.1% | A498 renal -75.8% | CCRF-CEM leukemia -45.9% | MOLT-4 leukemia -62.1%

Cc1ccn2cc(Cc3cc(=O)oc4c3ccc3ccccc34)c(=O)nc2c1
inactive: HT29 colon 87.8% | SNB-75 CNS 81.4% | SNB-19 CNS 103% | U251 CNS 102% | PC-3 prostate 104% | SK-MEL-5 melanoma 100% | UACC-62 melanoma 96.6% | LOX IMVI melanoma 98.6% | SK-MEL-28 melanoma 100% | SK-MEL-2 melanoma 80.6% | EKVX NSCLC 92.5% | SN12C renal 96.4% | UO-31 renal 80.2% | TK-10 renal 124% | ACHN renal 95.5% | A498 renal 111% | CCRF-CEM leukemia 95.8% | MOLT-4 leukemia 87.9%

CC(=O)CC/C=C(\C)[C@H](O)[C@H](C)C(=O)O[C@H]1C[C@H](C)C=C2C=C[C@@]3(C)O[C@@H](O)CC(=O)[C@]3(C)[C@H]21
active: HT29 colon -33.8% | SNB-19 CNS -12.3% | U251 CNS -25.9% | PC-3 prostate -31.2% | SK-MEL-5 melanoma -91.7% | UACC-62 melanoma -56.6% | LOX IMVI melanoma -55.1% | SK-MEL-28 melanoma -40.7% | SK-MEL-2 melanoma -59.7% | EKVX NSCLC -28.8% | SN12C renal -11.5% | UO-31 renal -28.6% | TK-10 renal -27.4% | A498 renal -66.2% | MOLT-4 leukemia -7.91%

CN[C@@H](CCCNC(N)=NC/C=C(/C)CCC=C(C)C)C(=O)N(C)[C@@H](CCCNC(N)=NCC=C(C)C)C(=O)N[C@H](C)[C@H](OS(=O)(=O)O)c1ccc(OS(=O)(=O)O)c(COS(=O)(=O)O)c1
inactive: HT29 colon 86.2% | SNB-75 CNS 98.6% | SNB-19 CNS 101% | U251 CNS 98.4% | PC-3 prostate 89.5% | SK-MEL-5 melanoma 99.6% | UACC-62 melanoma 93.8% | LOX IMVI melanoma 99.7% | SK-MEL-28 melanoma 107% | SK-MEL-2 melanoma 105% | EKVX NSCLC 113% | SN12C renal 101% | UO-31 renal 97.6% | ACHN renal 113% | CAKI-1 renal 106% | A498 renal 87% | CCRF-CEM leukemia 102% | MOLT-4 leukemia 96.9%

c1ccc(-c2nc3sc(C(c4ccccc4)c4ccccc4)nn3c2-c2ccccc2)cc1
inactive: HT29 colon 94.9% | SNB-75 CNS 85% | SNB-19 CNS 109% | U251 CNS 102% | PC-3 prostate 78.7% | SK-MEL-5 melanoma 109% | UACC-62 melanoma 89% | LOX IMVI melanoma 89.4% | SK-MEL-28 melanoma 102% | SK-MEL-2 melanoma 81.3% | EKVX NSCLC 89.8% | SN12C renal 93.8% | UO-31 renal 90.8% | ACHN renal 97.5% | CCRF-CEM leukemia 100% | MOLT-4 leukemia 107%

O=C(C[n+]1ccccc1Cl)c1ccc2c(c1)CCCC2
inactive: HT29 colon 79.7% | SNB-75 CNS 88.4% | SNB-19 CNS 108% | U251 CNS 97.7% | PC-3 prostate 87.3% | SK-MEL-5 melanoma 98.4% | UACC-62 melanoma 106% | LOX IMVI melanoma 101% | SK-MEL-28 melanoma 105% | SK-MEL-2 melanoma 103% | EKVX NSCLC 78.9% | SN12C renal 101% | UO-31 renal 93.6% | TK-10 renal 92.8% | ACHN renal 105% | A498 renal 91.3% | CCRF-CEM leukemia 90.6% | MOLT-4 leukemia 73.6%

CN1C(=O)C2(NN=C(c3cccc4ccccc34)S2)c2ccccc21 (stereo unspecified)
active: U251 CNS 9.26% | CCRF-CEM leukemia 9.4% | MOLT-4 leukemia 2.9%
inactive: HT29 colon 50.8% | SNB-75 CNS 73.4% | SNB-19 CNS 33.7% | PC-3 prostate 19.7% | SK-MEL-5 melanoma 41.8% | UACC-62 melanoma 17.2% | LOX IMVI melanoma 31.3% | SK-MEL-28 melanoma 32.4% | SK-MEL-2 melanoma 37.1% | EKVX NSCLC 24% | SN12C renal 31.5% | UO-31 renal 18.5% | ACHN renal 30.5% | CAKI-1 renal 25.7% | A498 renal 47%

From PubChem BioAssay (NCI)
